# Reference: publication PMC11006913
# Substitutions are numbered along the chain they refer to.
# Legend:
# Test in all cases: PBM; 200 nM protein, PBS
# Conditions in all cases: dsDNA, one strand shown
# MSX2 [1] = molecular target: MSX2 (Homo sapiens, UniProt P35548 130-214, R199I)
# MSX2 [2] = molecular target: MSX2 (Homo sapiens, UniProt P35548 130-214)
# VAX1 [3] = molecular target: VAX1 (Homo sapiens, UniProt Q5SQQ9 86-172)
# MSX2 [4] = molecular target: MSX2 (Homo sapiens, UniProt P35548 130-214, F161Y)
# Chain of MSX2 (Homo sapiens, UniProt P35548 130-214, F161Y) (P35548 130-214 F161Y): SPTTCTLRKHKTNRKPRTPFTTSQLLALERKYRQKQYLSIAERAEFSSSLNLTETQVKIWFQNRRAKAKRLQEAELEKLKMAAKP
# VAX1 [5] = molecular target: VAX1 (Homo sapiens, UniProt Q5SQQ9 86-172, T142I)
# Chain of VAX1 (Homo sapiens, UniProt Q5SQQ9 86-172, T142I) (Q5SQQ9 86-172 T142I): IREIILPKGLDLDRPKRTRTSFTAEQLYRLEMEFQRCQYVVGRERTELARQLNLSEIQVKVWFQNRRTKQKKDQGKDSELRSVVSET
# VAX1 [6] = molecular target: VAX1 (Homo sapiens, UniProt Q5SQQ9 86-172, K157R)
# Chain of VAX1 (Homo sapiens, UniProt Q5SQQ9 86-172, K157R) (Q5SQQ9 86-172 K157R): as the sequence (Q5SQQ9 86-172 T142I) above, with I57T, K72R counted along it
# NKX2-6 [7] = molecular target: T1, NKX2-6 (Homo sapiens, UniProt A6NCS4 118-204)
# T1 sequence: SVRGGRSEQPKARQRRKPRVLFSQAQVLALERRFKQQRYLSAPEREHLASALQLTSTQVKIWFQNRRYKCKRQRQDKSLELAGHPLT
# NKX2-6 [8] = molecular target: T2, NKX2-6 (Homo sapiens, UniProt A6NCS4 118-204, F151L)
# T2 sequence: T1 sequence with F34L
# ALX1 [9] = molecular target: ALX1 (Homo sapiens, UniProt Q15699 118-204, L144V)
# Chain of ALX1 (Homo sapiens, UniProt Q15699 118-204, L144V) (Q15699 118-204 L144V): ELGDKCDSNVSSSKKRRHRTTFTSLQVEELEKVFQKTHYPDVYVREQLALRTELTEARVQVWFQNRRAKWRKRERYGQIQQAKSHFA
# ALX1 [10] = molecular target: ALX1 (Homo sapiens, UniProt Q15699 118-204, L144R)
# Chain of ALX1 (Homo sapiens, UniProt Q15699 118-204, L144R) (Q15699 118-204 L144R): as the sequence (Q15699 118-204 L144V) above, with V27R counted along it
# ALX1 [11] = molecular target: ALX1 (Homo sapiens, UniProt Q15699 118-204)
# Chain of ALX1 (Homo sapiens, UniProt Q15699 118-204) (Q15699 118-204): as the sequence (Q15699 118-204 L144V) above, with V27L counted along it
# ALX3 [12] = molecular target: ALX3 (Homo sapiens, UniProt O95076 139-225, N203Q)
# Chain of ALX3 (Homo sapiens, UniProt O95076 139-225, N203Q) (O95076 139-225 N203Q): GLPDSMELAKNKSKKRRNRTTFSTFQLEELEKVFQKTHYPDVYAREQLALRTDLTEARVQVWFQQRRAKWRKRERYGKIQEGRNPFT
# ALX3 [13] = molecular target: ALX3 (Homo sapiens, UniProt O95076 139-225)
# Chain of ALX3 (Homo sapiens, UniProt O95076 139-225) (O95076 139-225): as the sequence (O95076 139-225 N203Q) above, with Q65N counted along it
# ALX3 [14] = molecular target: ALX3 (Homo sapiens, UniProt O95076 139-225, L168Q)
# Chain of ALX3 (Homo sapiens, UniProt O95076 139-225, L168Q) (O95076 139-225 L168Q): as the sequence (O95076 139-225 N203Q) above, with L30Q, Q65N counted along it
# ALX3 [15] = molecular target: ALX3 (Homo sapiens, UniProt O95076 139-225, L168V)
# Chain of ALX3 (Homo sapiens, UniProt O95076 139-225, L168V) (O95076 139-225 L168V): as the sequence (O95076 139-225 N203Q) above, with L30V, Q65N counted along it
# ALX3 [16] = molecular target: ALX3 (Homo sapiens, UniProt O95076 139-225, N203S)
# Chain of ALX3 (Homo sapiens, UniProt O95076 139-225, N203S) (O95076 139-225 N203S): as the sequence (O95076 139-225 N203Q) above, with Q65S counted along it
# NKX3-2 [17] = molecular target: NKX3-2 (Homo sapiens, UniProt P78367 192-278, P234S)
# Chain of NKX3-2 (Homo sapiens, UniProt P78367 192-278, P234S) (P78367 192-278 P234S): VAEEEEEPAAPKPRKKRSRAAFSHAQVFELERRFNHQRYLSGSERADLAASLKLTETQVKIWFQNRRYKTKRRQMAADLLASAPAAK
# NKX3-2 [18] = molecular target: NKX3-2 (Homo sapiens, UniProt P78367 192-278)
# Chain of NKX3-2 (Homo sapiens, UniProt P78367 192-278) (P78367 192-278): as the sequence (P78367 192-278 P234S) above, with S43P counted along it
# HOXA4 = HOXA4 (Homo sapiens, UniProt Q00056 201-287, W262F)
# Chain of HOXA4 (Q00056 201-287 W262F): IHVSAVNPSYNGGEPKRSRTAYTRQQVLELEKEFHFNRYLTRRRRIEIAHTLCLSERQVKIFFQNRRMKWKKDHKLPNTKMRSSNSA
# Chain of MSX2 (Homo sapiens, UniProt P35548 130-214) (P35548 130-214): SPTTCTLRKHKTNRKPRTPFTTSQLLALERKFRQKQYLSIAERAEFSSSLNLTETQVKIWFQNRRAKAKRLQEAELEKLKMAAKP
# Chain of MSX2 (Homo sapiens, UniProt P35548 130-214, R199I) (P35548 130-214 R199I): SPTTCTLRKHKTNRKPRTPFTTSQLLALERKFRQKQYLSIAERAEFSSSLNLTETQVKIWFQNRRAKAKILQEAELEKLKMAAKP
# Chain of VAX1 (Homo sapiens, UniProt Q5SQQ9 86-172) (Q5SQQ9 86-172): as the sequence (Q5SQQ9 86-172 T142I) above, with I57T counted along it
sequence,measurement,setting,value
GAGCCGAC,binding signal,MSX2 [1],"9.44 upbm affinity estimate (log intensity, higher = more binding, comparable within an allelic series)"
same,binding signal,MSX2 [2],"9.46 upbm affinity estimate (log intensity, higher = more binding, comparable within an allelic series)"
same,binding signal,VAX1 [3],"7.12 upbm affinity estimate (log intensity, higher = more binding, comparable within an allelic series)"
same,binding signal,MSX2 [4],"9.31 upbm affinity estimate (log intensity, higher = more binding, comparable within an allelic series)"
same,binding signal,VAX1 [5],"7.21 upbm affinity estimate (log intensity, higher = more binding, comparable within an allelic series)"
same,binding signal,VAX1 [6],"7.3 upbm affinity estimate (log intensity, higher = more binding, comparable within an allelic series)"
GGCCAGCA,binding signal,MSX2 [1],"9.48 upbm affinity estimate (log intensity, higher = more binding, comparable within an allelic series)"
same,binding signal,NKX2-6 [7],"9.51 upbm affinity estimate (log intensity, higher = more binding, comparable within an allelic series)"
same,binding signal,MSX2 [2],"9.54 upbm affinity estimate (log intensity, higher = more binding, comparable within an allelic series)"
same,binding signal,VAX1 [3],"7.05 upbm affinity estimate (log intensity, higher = more binding, comparable within an allelic series)"
same,binding signal,NKX2-6 [8],"9.32 upbm affinity estimate (log intensity, higher = more binding, comparable within an allelic series)"
same,binding signal,MSX2 [4],"9.57 upbm affinity estimate (log intensity, higher = more binding, comparable within an allelic series)"
same,binding signal,VAX1 [5],"7.11 upbm affinity estimate (log intensity, higher = more binding, comparable within an allelic series)"
same,binding signal,VAX1 [6],"7.17 upbm affinity estimate (log intensity, higher = more binding, comparable within an allelic series)"
AGGGGCCG,binding signal,MSX2 [1],"9.46 upbm affinity estimate (log intensity, higher = more binding, comparable within an allelic series)"
same,binding signal,MSX2 [2],"9.56 upbm affinity estimate (log intensity, higher = more binding, comparable within an allelic series)"
same,binding signal,MSX2 [4],"9.42 upbm affinity estimate (log intensity, higher = more binding, comparable within an allelic series)"
AGCTATTA,binding signal,MSX2 [1],"11.1 upbm affinity estimate (log intensity, higher = more binding, comparable within an allelic series)"
same,binding signal,MSX2 [2],"12.1 upbm affinity estimate (log intensity, higher = more binding, comparable within an allelic series)"
same,binding signal,MSX2 [4],"11.9 upbm affinity estimate (log intensity, higher = more binding, comparable within an allelic series)"
GACTCCCC,binding signal,ALX1 [9],"6.43 upbm affinity estimate (log intensity, higher = more binding, comparable within an allelic series)"
same,binding signal,ALX1 [10],"6.48 upbm affinity estimate (log intensity, higher = more binding, comparable within an allelic series)"
same,binding signal,ALX1 [11],"6.25 upbm affinity estimate (log intensity, higher = more binding, comparable within an allelic series)"
CATACTAA,binding signal,MSX2 [1],"10.4 upbm affinity estimate (log intensity, higher = more binding, comparable within an allelic series)"
same,binding signal,MSX2 [2],"10.7 upbm affinity estimate (log intensity, higher = more binding, comparable within an allelic series)"
same,binding signal,MSX2 [4],"10.6 upbm affinity estimate (log intensity, higher = more binding, comparable within an allelic series)"
ATTAACAC,binding signal,MSX2 [1],"11.3 upbm affinity estimate (log intensity, higher = more binding, comparable within an allelic series)"
same,binding signal,MSX2 [2],"12.1 upbm affinity estimate (log intensity, higher = more binding, comparable within an allelic series)"
same,binding signal,MSX2 [4],"11.8 upbm affinity estimate (log intensity, higher = more binding, comparable within an allelic series)"
ATTATAAC,binding signal,ALX1 [9],"10.3 upbm affinity estimate (log intensity, higher = more binding, comparable within an allelic series)"
same,binding signal,ALX3 [12],"8.52 upbm affinity estimate (log intensity, higher = more binding, comparable within an allelic series)"
same,binding signal,ALX1 [10],"9.95 upbm affinity estimate (log intensity, higher = more binding, comparable within an allelic series)"
same,binding signal,ALX1 [11],"10.6 upbm affinity estimate (log intensity, higher = more binding, comparable within an allelic series)"
CCGGGCCG,binding signal,ALX1 [9],"6.6 upbm affinity estimate (log intensity, higher = more binding, comparable within an allelic series)"
same,binding signal,ALX3 [12],"7.72 upbm affinity estimate (log intensity, higher = more binding, comparable within an allelic series)"
same,binding signal,ALX1 [10],"6.56 upbm affinity estimate (log intensity, higher = more binding, comparable within an allelic series)"
same,binding signal,ALX3 [13],"7.76 upbm affinity estimate (log intensity, higher = more binding, comparable within an allelic series)"
same,binding signal,ALX3 [14],"7.74 upbm affinity estimate (log intensity, higher = more binding, comparable within an allelic series)"
same,binding signal,ALX3 [15],"7.65 upbm affinity estimate (log intensity, higher = more binding, comparable within an allelic series)"
same,binding signal,ALX1 [11],"6.37 upbm affinity estimate (log intensity, higher = more binding, comparable within an allelic series)"
same,binding signal,ALX3 [16],"7.67 upbm affinity estimate (log intensity, higher = more binding, comparable within an allelic series)"
CCAGACTC,binding signal,ALX1 [9],"6.24 upbm affinity estimate (log intensity, higher = more binding, comparable within an allelic series)"
same,binding signal,ALX1 [10],"6.47 upbm affinity estimate (log intensity, higher = more binding, comparable within an allelic series)"
same,binding signal,ALX1 [11],"6.13 upbm affinity estimate (log intensity, higher = more binding, comparable within an allelic series)"
ATACATAA,binding signal,MSX2 [1],"11 upbm affinity estimate (log intensity, higher = more binding, comparable within an allelic series)"
same,binding signal,MSX2 [2],"11.6 upbm affinity estimate (log intensity, higher = more binding, comparable within an allelic series)"
same,binding signal,MSX2 [4],"11.4 upbm affinity estimate (log intensity, higher = more binding, comparable within an allelic series)"
AGCCCACC,binding signal,MSX2 [1],"9.45 upbm affinity estimate (log intensity, higher = more binding, comparable within an allelic series)"
same,binding signal,MSX2 [2],"9.52 upbm affinity estimate (log intensity, higher = more binding, comparable within an allelic series)"
same,binding signal,MSX2 [4],"9.47 upbm affinity estimate (log intensity, higher = more binding, comparable within an allelic series)"
CGGCCGAG,binding signal,ALX1 [9],"6.33 upbm affinity estimate (log intensity, higher = more binding, comparable within an allelic series)"
same,binding signal,ALX1 [10],"6.51 upbm affinity estimate (log intensity, higher = more binding, comparable within an allelic series)"
same,binding signal,ALX1 [11],"6.15 upbm affinity estimate (log intensity, higher = more binding, comparable within an allelic series)"
AGCGCCGG,binding signal,MSX2 [1],"9.57 upbm affinity estimate (log intensity, higher = more binding, comparable within an allelic series)"
same,binding signal,MSX2 [2],"9.53 upbm affinity estimate (log intensity, higher = more binding, comparable within an allelic series)"
same,binding signal,MSX2 [4],"9.52 upbm affinity estimate (log intensity, higher = more binding, comparable within an allelic series)"
GAGGAAGC,binding signal,MSX2 [1],"9.59 upbm affinity estimate (log intensity, higher = more binding, comparable within an allelic series)"
same,binding signal,MSX2 [2],"9.52 upbm affinity estimate (log intensity, higher = more binding, comparable within an allelic series)"
same,binding signal,MSX2 [4],"9.52 upbm affinity estimate (log intensity, higher = more binding, comparable within an allelic series)"
CGCCTTCC,binding signal,ALX1 [9],"6.24 upbm affinity estimate (log intensity, higher = more binding, comparable within an allelic series)"
same,binding signal,ALX1 [10],"6.38 upbm affinity estimate (log intensity, higher = more binding, comparable within an allelic series)"
same,binding signal,ALX1 [11],"6.08 upbm affinity estimate (log intensity, higher = more binding, comparable within an allelic series)"
CGACAGGC,binding signal,ALX1 [9],"6.36 upbm affinity estimate (log intensity, higher = more binding, comparable within an allelic series)"
same,binding signal,ALX1 [10],"6.36 upbm affinity estimate (log intensity, higher = more binding, comparable within an allelic series)"
same,binding signal,ALX1 [11],"6.15 upbm affinity estimate (log intensity, higher = more binding, comparable within an allelic series)"
CAAATTTG,binding signal,ALX1 [9],"9.35 upbm affinity estimate (log intensity, higher = more binding, comparable within an allelic series)"
same,binding signal,ALX1 [10],"9 upbm affinity estimate (log intensity, higher = more binding, comparable within an allelic series)"
same,binding signal,ALX1 [11],"9.69 upbm affinity estimate (log intensity, higher = more binding, comparable within an allelic series)"
AAACAATA,binding signal,ALX1 [9],"8.22 upbm affinity estimate (log intensity, higher = more binding, comparable within an allelic series)"
same,binding signal,ALX1 [10],"8.34 upbm affinity estimate (log intensity, higher = more binding, comparable within an allelic series)"
same,binding signal,VAX1 [3],"9.16 upbm affinity estimate (log intensity, higher = more binding, comparable within an allelic series)"
same,binding signal,VAX1 [5],"8.8 upbm affinity estimate (log intensity, higher = more binding, comparable within an allelic series)"
same,binding signal,ALX1 [11],"8.26 upbm affinity estimate (log intensity, higher = more binding, comparable within an allelic series)"
same,binding signal,VAX1 [6],"8.82 upbm affinity estimate (log intensity, higher = more binding, comparable within an allelic series)"
AGAAGGGC,binding signal,ALX1 [9],"6.58 upbm affinity estimate (log intensity, higher = more binding, comparable within an allelic series)"
same,binding signal,ALX1 [10],"6.68 upbm affinity estimate (log intensity, higher = more binding, comparable within an allelic series)"
same,binding signal,ALX1 [11],"6.45 upbm affinity estimate (log intensity, higher = more binding, comparable within an allelic series)"
CTCCTGGA,binding signal,ALX1 [9],"6.55 upbm affinity estimate (log intensity, higher = more binding, comparable within an allelic series)"
same,binding signal,ALX1 [10],"6.53 upbm affinity estimate (log intensity, higher = more binding, comparable within an allelic series)"
same,binding signal,ALX1 [11],"6.48 upbm affinity estimate (log intensity, higher = more binding, comparable within an allelic series)"
GGACGGGA,binding signal,MSX2 [1],"9.67 upbm affinity estimate (log intensity, higher = more binding, comparable within an allelic series)"
same,binding signal,MSX2 [2],"9.5 upbm affinity estimate (log intensity, higher = more binding, comparable within an allelic series)"
same,binding signal,MSX2 [4],"9.6 upbm affinity estimate (log intensity, higher = more binding, comparable within an allelic series)"
CCGGGGAG,binding signal,ALX1 [9],"6.03 upbm affinity estimate (log intensity, higher = more binding, comparable within an allelic series)"
same,binding signal,ALX1 [10],"6.12 upbm affinity estimate (log intensity, higher = more binding, comparable within an allelic series)"
same,binding signal,NKX3-2 [17],"10.5 upbm affinity estimate (log intensity, higher = more binding, comparable within an allelic series)"
same,binding signal,ALX1 [11],"5.94 upbm affinity estimate (log intensity, higher = more binding, comparable within an allelic series)"
same,binding signal,NKX3-2 [18],"10.5 upbm affinity estimate (log intensity, higher = more binding, comparable within an allelic series)"
CGACTGCC,binding signal,ALX1 [9],"6.48 upbm affinity estimate (log intensity, higher = more binding, comparable within an allelic series)"
same,binding signal,ALX1 [10],"6.43 upbm affinity estimate (log intensity, higher = more binding, comparable within an allelic series)"
same,binding signal,ALX1 [11],"6.37 upbm affinity estimate (log intensity, higher = more binding, comparable within an allelic series)"
CTAATGAA,binding signal,ALX1 [9],"10.6 upbm affinity estimate (log intensity, higher = more binding, comparable within an allelic series)"
same,binding signal,ALX1 [10],"10.2 upbm affinity estimate (log intensity, higher = more binding, comparable within an allelic series)"
same,binding signal,VAX1 [3],"12.7 upbm affinity estimate (log intensity, higher = more binding, comparable within an allelic series)"
same,binding signal,VAX1 [5],"12.4 upbm affinity estimate (log intensity, higher = more binding, comparable within an allelic series)"
same,binding signal,ALX1 [11],"11.1 upbm affinity estimate (log intensity, higher = more binding, comparable within an allelic series)"
same,binding signal,HOXA4,"11.5 upbm affinity estimate (log intensity, higher = more binding, comparable within an allelic series)"
same,binding signal,VAX1 [6],"12.4 upbm affinity estimate (log intensity, higher = more binding, comparable within an allelic series)"
CGCCGACC,binding signal,MSX2 [1],"9.46 upbm affinity estimate (log intensity, higher = more binding, comparable within an allelic series)"
same,binding signal,MSX2 [2],"9.28 upbm affinity estimate (log intensity, higher = more binding, comparable within an allelic series)"
same,binding signal,MSX2 [4],"9.4 upbm affinity estimate (log intensity, higher = more binding, comparable within an allelic series)"
same,binding signal,NKX3-2 [17],"10.4 upbm affinity estimate (log intensity, higher = more binding, comparable within an allelic series)"
same,binding signal,NKX3-2 [18],"10.4 upbm affinity estimate (log intensity, higher = more binding, comparable within an allelic series)"
